Screening results deposited in PubChem by National Center for Advancing Translational Sciences (NCATS).
The list is not random: actives were taken first. Their share in the collection is about 21%.
NS1 function inh: blocks influenza NS1 protein function; Potency, µM (series often up to 46.1 µM), for the others: at the highest dose activity, positive = more growth; hit rate 0.4% among 270,000; AID 2326; calls by dose curve; further: potency means the concentration at half of the fitted maximal effect; actives are rising curves; nearly all actives have a fitted effect of over 50% in size
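Growth recovery, yeast-based: influenza A NS1 expressed in S. cerevisiae causes slow growth, and suppressors are detected by OD600. The parent strain without NS1 is used as positive control.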
Pf growth 96h: P. falciparum growth inhibition at 96 hours. Potency, µM (doses to about 28.7 µM), without a hit: at the top dose activity change, negative = inhibition, hits mostly inhibitors. hit rate 6.9% among 320,000. P. falciparum luciferase reporter growth, 96 h; further: potency means the concentration at half of the fitted maximal effect; on the % scale 0 is the no-effect control and ±100 the full control effect
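Luminescence readout: decreased luciferase signal marks inhibited growth of reporter-expressing P. falciparum in infected red cells (2% hematocrit, 0.05% parasitemia final), exposed to compound two generations (96 h, 37 C, 5% CO2).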
Cycloheximide cs: affects cycloheximide protein synthesis inhibition readout, counter-screen; cell reporter, cycloheximide protein synthesis inhibition counterscreen; hit rate 12% among 300,000; max response, %; AID 2314; in the data active means max response mostly above about 13%, no sharp cut-off; inactive means mostly below about 14%; further: read at 38.3 µM for the half of the compounds with a filed dose; 0% is about no effect
Shiga inhibitor: inhibitors of Shiga toxin in Vero cells. inhibition, % at 38.7 µM. hit rate 9.2% among 290,000. Vero cells, Shiga toxin protein synthesis inhibition reporter; in the data active means inhibition mostly above about 28%, no sharp cut-off; inactive means mostly below about 43%; further: 0% is about no effect
Pf growth 48h: inhibits P. falciparum growth in the first generation, 48 h. P. falciparum luciferase growth in erythrocytes, 48 h. Potency, µM (top dose mostly 28.7 µM), without a hit: at the top dose activity change, negative = inhibition, actives largely listed as inhibitors. AID 504832. hit rate 5.9% among 310,000; further: potency means the concentration at half of the fitted maximal effect; on the % scale 0 is the no-effect control and ±100 the full control effect
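Luciferase-expressing parasites in RBCs, 2% Hct / 0.1% parasitemia final; RPMI 1640 + 0.5% Albumax; 37 C, 5% CO2, one generation; luminescence read-out, lower signal = inhibition.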
* = called active by the depositor; i = inactive; ? = inconclusive; . = no result shown. Unless noted, the call rests on the fitted dose curve; in most records, active means well fitted inhibition curve with a large enough effect; inconclusive means small, poorly fitted or top-dose-only effect, or another doubt; inactive means no such curve, though single readings can be large or run the other way.

SMILES	NS1 function inh	Pf growth 96h	Cycloheximide cs	Shiga inhibitor	Pf growth 48h
COc1ccc(Cl)cc1NC(=O)CN(C)C(=O)CCSc1ccc(C)cc1	.	11.7µM*	.	.	11.7µM*
COCCN(CC(=O)Nc1ccccc1C(F)(F)F)C(=O)/C=C/c1ccc2ccccc2n1	.	14.7µM*	.	.	?
CCC(=O)Nc1ccc(-c2nnc(-c3ccccc3)o2)cc1	-2.9%	51.1%	18.1*	60.7	261.8%
Cc1ccc(NC(=O)CCSc2nnc(C)s2)cc1	2.5%	-0.8%	8.4	20.7	15.3%
CN(C(=O)c1cccc(NC(=O)c2ccco2)c1)c1ccccc1	7.6%	?	1.3	.	-6.8%
Cc1cccc(-c2nnc(SCC(=O)NC3CCCC3)o2)c1	-1.0%	-1.0%	-3.3	25.9	58.0%
CC(C)(C)n1nc2c(c1NC(=O)COc1ccc(F)cc1)CS(=O)(=O)C2	-1.7%	1.0%	-2.6	-9.5	-2.3%
COc1ccc(NC(=O)CN2CCC(C(=O)c3ccc(F)cc3)CC2)c(OC)c1	-28.2%	17.3%	-3.0	-4.0	-16.0%
CCCC(=O)Nc1ccc(Cl)c(NC(=O)CC)c1	-7.4%	-24.0%	-2.7	29.9	15.5%
c1cncc(CSc2ccc(-c3cccnc3)nn2)c1	.	-10.2%	15.9	67.2*	36.1%
O=C(N/N=C\c1cc2c(cc1Cl)OCO2)c1cccs1	-4.2%	44.0%	25.7*	69.3*	64.4%
Cc1cc(Cl)ccc1Oc1nccc(N(C)C)c1C#N	9.6%	?	13.9*	21.2	24.6%
Cc1cccc(NC(=O)CNC(=O)c2ccc3c(c2)OCO3)n1	.	34.3%	.	.	?
COCC(=O)n1nc(-c2ccccc2)nc1NCc1cccs1	0.2%	27.9%	33.2*	62.6*	25.9%
COc1ccc2c(c1)C(C1=C(O)CC(C)(C)CC1=O)C1=C(CC(C)(C)CC1=O)O2 (configuration not stated)	-5.3%	-24.6%	-2.5	-8.1	.
O=C(NNC(=S)NC1CCCCC1)c1ccccc1Br	10.6%	?	8.6	2.0	13.1µM*
CN(C(=O)c1ccc2c(Cl)c3c(nc2c1)CCC3)c1ccccc1	-37.2%	?	45.0*	93.5*	95.9%
O=C(c1cnc(N2CCN(c3ccccn3)CC2)c2ccccc12)N1CCN(c2cccc(Cl)c2)CC1	.	-18.3%	-0.6	16.4	9.28µM*
COc1ccccc1CNC(=O)C1CCN(Cc2nc(-c3cccc(Cl)c3)oc2C)CC1	-4.3%	i	3.4	21.9	10.4µM*
CN(C)c1ccc(-c2nnc(-c3ccccc3F)o2)cc1	-27.3%	5.0%	28.4*	59.5*	63.0%
CN(CC(=O)Nc1ccccc1Cl)C(=O)C1CSC2(C)CCC(=O)N12 (configuration not stated)	.	-3.1%	.	.	-3.6%
Cc1cc(Nc2cccc(Cl)c2)n2ncnc2n1	-15.2%	1.65µM*	-2.3	-10.7	-27.0%
Cc1ccc(C(=O)NCc2ccccc2)cc1Br	-19.1%	?	17.1*	24.1	18.2%
O=C(NCc1ccco1)c1ccc(COc2cc(Cl)ccc2Cl)cc1	2.0%	?	23.9*	69.2*	5.22µM*
COc1ccc(C2=NN(C(=O)c3cccs3)C(c3ccccc3OC)C2)cc1OC (configuration not stated)	-3.1%	-22.0%	-0.9	-1.3	?
SMILES	NS1 function inh	Pf growth 96h	Cycloheximide cs	Shiga inhibitor	Pf growth 48h
CCCCc1c(C)c(C#N)c2nc3ccccc3n2c1Nc1c(C)n(C)n(-c2ccccc2)c1=O	-12.2%	2.08µM*	-1.9	-20.6	1.85µM*
O=C(Nc1ccccc1N1CCN(C(=O)c2ccc(Cl)cc2)CC1)c1ccc([N+](=O)[O-])o1	-34.3%	-15.9%	9.8	3.6	6.57µM*
c1ccc(Cn2nc(-c3ccccc3)nc2-c2ccccc2)cc1	-13.6%	15.0%	54.0*	52.0*	79.2%
CCN(CC)CCNC(=O)C(=O)Nc1cc2c3c(c1)CC(=O)N3CCC2	-11.2%	33.4%	-3.5	-6.9	23.1%
COc1ccc(C(=O)NNC(=O)CN2CCN(c3nc(-c4ccccc4)cs3)CC2)cc1	12.6%	44.0%	15.5	0.8	0.1%
CC(=O)N1CCN(c2nc(C)nc3sc4c(c23)CCC(C)C4)CC1 (configuration not stated)	-45.3%	?	-3.4	-20.1	?
CCN(CC)S(=O)(=O)c1cc(-c2nnc(-c3ccc(Br)cc3)o2)ccc1Cl	-9.0%	3.29µM*	-3.3	18.8	-1.6%
c1ccc(-c2ccc3[nH]ccc3c2)cc1	.	182.0%	.	.	96.5%
CC1CCc2nn(CC(=O)NC3CCCC(C)C3C)cc2C1 (configuration not stated)	-39.0%	0.37µM*	8.2	9.1	6.8%
COCCCNC(=O)c1ccc2nc3ccccc3c(=O)n2c1	-6.2%	.	12.9*	-1.1	43.3%
O=C(Nc1ccccc1N1CCCCC1)c1cccc([N+](=O)[O-])c1	.	?	-0.9	-1.4	-9.3%
COc1cccc(NC(=O)CN(C)CC(=O)c2c(C)[nH]c3ccccc23)c1	.	11.7µM*	.	.	?
CCOc1ccc(NC(=O)COC(=O)c2ccc3c(c2)C(=O)N(CCc2ccccc2)C3=O)cc1	-5.5%	-2.7%	18.7*	65.5*	?
COc1ccc(-c2ccc(CCC(=O)O)n2-c2ccccc2O)cc1	-40.8%	-5.3%	47.5*	78.7*	31.0%
CCCN(CCC)C(=O)Cn1c(=O)n(CCCCCC(=O)Nc2ccccc2)c(=O)c2sccc21	2.6%	29.6%	-0.8	-1.4	16.8%
O=C(CSc1ccc(-c2cccnc2)nn1)Nc1ccccc1F	1.7%	-22.6%	5.5	-3.5	-6.7%
CN1CCN(C(CNC(=O)C(=O)NC2CCCCC2)c2ccc(F)cc2)CC1 (configuration not stated)	.	42.9%	.	.	1.1%
Cc1ccccc1NS(=O)(=O)c1ccc2[nH]cc(C(=O)NC3CCCCC3)c(=O)c2c1	.	11.7µM*	.	.	11.7µM*
Cc1noc(C(=O)NC2CCCCC2)c1Cl	3.8%	52.3%	5.9	20.3	0.5%
Cc1c(NC(=S)NC(=O)c2cc3ccccc3o2)cccc1C(=O)O	5.1%	-11.0%	53.7*	75.6*	20.6%
Cc1ccc(-c2nnc(SCC(=O)Nc3ccccc3F)o2)cc1	-10.8%	?	16.3*	-3.3	.
CC(NC(=O)c1cccs1)c1nnc(SCc2ccc(Cl)cc2Cl)n1C (configuration not stated)	2.7%	?	-6.0	-18.3	?
CCOc1ccc(OCCC(=O)N(CCC(C)C)c2c(N)n(Cc3ccccc3)c(=O)[nH]c2=O)cc1	.	14.0%	.	.	10.4µM*
O=C(CCCN1C(=O)C(c2ccccc2)Oc2cccnc21)Nc1cccc(F)c1 (configuration not stated)	-17.6%	?	17.2	-1.4	10.4µM*
O=C(OCCN1CCOCC1)c1ccc(OCCN2CCOCC2)cc1	-5.0%	35.4%	-1.7	-7.1	.
COc1ccc(Cl)c(NC(=O)C/C(C)=N/NC(=O)CCc2ccccc2)c1	-1.0%	20.0%	-3.9	-2.6	16.9%
COc1ccc(C2/C=C\CN(CC(C)C)C(C)C(=O)N2Cc2ccc(F)cc2)cc1 (configuration not stated)	.	.	31.2*	142.3*	.
